Measured values published in PubChem BioAssay AID501 (PCMD, 2006).
Hit rate of the full screen: of about 62,000 compounds, about 35 (0.06%) were called active. Cut-off read from the data, not from the text of the source: active = inhibition above about 32% (passing the limit was not always enough); inconclusive = no clear call, values can overlap the other calls. What follows is part of a selection rich in actives, with near analogues and random picks from the rest.

biological target: Cathepsin S (Homo sapiens) (UniProt P25774); experiment: inhibitors of human cathepsin S, biochemical, compound mixtures (AID 501); settings: recombinant cathepsin S, AMC dipeptide fluorescence, pooled mixtures; active compounds read high;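 tested at 5 µM per compound within 10-compound mixtures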;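 note: 0% = enzyme without compound and 100% = blank without enzyme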
Sequence (P25774 115-331 limits assumed): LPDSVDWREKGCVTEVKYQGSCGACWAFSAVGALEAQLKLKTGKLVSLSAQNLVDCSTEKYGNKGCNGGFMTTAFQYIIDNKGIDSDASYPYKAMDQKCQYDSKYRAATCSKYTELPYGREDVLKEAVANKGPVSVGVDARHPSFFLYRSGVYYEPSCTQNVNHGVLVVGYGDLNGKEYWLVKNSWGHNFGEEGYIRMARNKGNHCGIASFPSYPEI

SMILES	inhibition
Cc1c(-c2nn(C)c(=O)c3ccccc23)oc2ccc(F)cc2c1=O	21.9% (inactive)
Cn1c(C(=O)NCCc2ccsc2)cc2c(=O)n(C)c3ccccc3c21	-2.9% (inactive)
COCCn1c(CN(Cc2ccccc2)Cc2ccccc2)nc2c1c(=O)n(C)c(=O)n2C	9.43% (inactive)
Cc1ccsc1C(C(=O)NC1CCCCC1)N(C(=O)Cc1cccs1)C1CC1 (centres undefined)	6.71% (inactive)
Cc1cc(Cl)ccc1N1C(=O)CC(SCCC(=O)O)C1=O (centres undefined)	1.91% (inactive)
O=C(CN(c1ccc2c(c1)OCCO2)S(=O)(=O)c1ccccc1)Nc1ccc2c(c1)OCO2	8.94% (inactive)
Cn1c(=O)[nH]c(=O)c2c1nc(N1CCCCCC1)n2CC(=O)c1ccccc1	12.8% (inactive)
CC(=O)Nc1cc2ccc(OC(C)=O)cc2oc1=O	-31.5% (inactive)
CC(=O)c1cnc(Nc2nc(C)c3cc(C)ccc3n2)nc1C	-5.6% (inactive)
CCc1nnc(NC(=O)CSc2nnc(-c3ccncc3)n2Cc2ccccc2)s1	15.4% (inactive)
O=C(C1CCCO1)N(Cc1ccccc1)c1ccccc1 (centres undefined)	-2.27% (inactive)
Cc1ccccc1NC(=O)CNc1ccccc1N1CCCCC1	-4.53% (inactive)
COc1cc(C(=O)N(Cc2ccc(N(C)C)cc2)C2CCS(=O)(=O)C2)cc(OC)c1OC (centres undefined)	0.64% (inactive)
Cc1ccc(C(=O)NCC2CCCO2)o1 (centres undefined)	0.56% (inactive)
CC1CCCC(C)N1CCCNC(=O)c1cc2c(=O)n(C)c3ccccc3c2n1C (centres undefined)	7.08% (inactive)
COc1ccccc1N1CCN(c2nc3ccccc3n3nnnc23)CC1	8.24% (inactive)
CCC(C)n1[nH]c(=O)c2c(C)cc(C)nc21 (centres undefined)	12.4% (inactive)
CCn1cc(C(=O)NCc2ccc(OC)cc2OC)c(=O)c2ccc(C)nc21	0.185% (inactive)
COc1ccc(-c2noc(CN(C)S(=O)(=O)c3ccc(C)cc3)n2)cc1	8.41% (inactive)
CCn1c(=O)cc(OCC(=O)NCCCN2CCN(c3cccc(Cl)c3)CC2)c2ccccc21	4.46% (inactive)
CC(C)COC(=O)C1C2C=CC3(CN(C(C)c4ccc(Br)cc4)C(=O)C13)O2 (centres undefined)	14.7% (inactive)
Cc1ccc(-n2c(SCC(=O)Nc3ccc4c(c3)OCO4)nnc2-c2ccoc2C)cc1	7.19% (inactive)
CC(C)OCCCNC(=O)CNC(=O)c1cccs1	15.3% (inactive)
CCOc1ccc(NC(=O)CSc2nc3c(c(=O)n2-c2ccccc2OC)SCC3)cc1	-11.1% (inactive)
Cc1noc(NS(=O)(=O)c2ccc(N3CC(O)=C(c4ccccc4)C3=N)cc2)c1C	-12.9% (inactive)
O=C(c1ccc(S(=O)(=O)N2CCOCC2)cc1)N1CCN(c2ccccc2)CC1	-24.7% (inactive)
Cc1nnc(N(Cc2ccco2)C(=O)c2ccno2)s1	-4.35% (inactive)

SMILES	inhibition
CCOC(=O)C1=C(CNC2CCCCC2)NC(=O)NC1c1cc(C)ccc1C (centres undefined)	-0.495% (inactive)
O=C(NCc1ccco1)c1ccc(CS(=O)(=O)Cc2ccc(F)cc2)o1	-5.21% (inactive)
COCCn1c(=O)[nH]c2cc(C(=O)NCc3cccnc3)ccc2c1=O	4.14% (inactive)
CC(=O)Nc1ccc(-c2cn3cccnc3n2)cc1	-4.08% (inactive)
COc1ccccc1NC(=O)CSc1nnc(Cn2nnc(-c3ccccc3)n2)n1-c1ccccc1	-0.79% (inactive)
COc1cc2ccccc2cc1C(=O)Nc1ccc(S(=O)(=O)Nc2cc(C)on2)cc1	-7.28% (inactive)
CSCC[C@H](NC(=O)NCCc1ccc(F)cc1)C(=O)O	-4.51% (inactive)
CCN(CC)P(=O)(/C(Cl)=C\Nc1c(C)n(C)n(-c2ccccc2)c1=O)N(CC)CC	0.845% (inactive)
Cc1ccccc1N1CC(c2nc3ccccc3[nH]2)CC1=O (centres undefined)	-1.51% (inactive)
CCCNS(=O)(=O)c1ccc(CCC(=O)NCc2cccnc2)cc1	-3.48% (inactive)
CCOC(=O)CNC(=O)CSc1nnc(COc2ccc(Cl)cc2)n1CC	17% (inactive)
Cc1ccc(-c2nnc(SC(C)C#N)n2N)cc1 (centres undefined)	-1.33% (inactive)
CN1CCN(CC(O)COCc2ccc3c(c2)OCO3)CC1 (centres undefined)	5.75% (inactive)
FC(F)Oc1ccccc1C1CC(c2ccc(Br)s2)Nc2ncnn21 (centres undefined)	1.68% (inactive)
COC(CCN(C)C)(c1ccccc1)c1ccccc1	-4.38% (inactive)
Cc1nn(-c2ccccc2)c2sc(C(=O)N(Cc3ccco3)C(C)C(=O)NC(C)(C)C)cc12 (centres undefined)	13.8% (inactive)
Cc1cc(Nc2cccc(C)c2C)n2ncnc2n1	-1.92% (inactive)
O=C(NC(c1ccccc1)c1ccccc1)N1CCN(CCO)CC1	10.9% (inactive)
O=C(NCCCN1CCN(Cc2ccccc2)CC1)C1CCN(S(=O)(=O)N2CCCC2)CC1	17.9% (inactive)
CCOC(=O)c1c(C)c(C(=O)NCCc2ccc(S(N)(=O)=O)cc2)c(C)n1CC	-0.765% (inactive)
CCOC(=O)CCCNC(=O)CN1C(=O)NC(CCc2ccccc2)C1=O (centres undefined)	-3.72% (inactive)
CCOC(=O)C1CCCN(C(=O)Cn2ncc3c(=O)oc4ccc(C)cc4c32)C1 (centres undefined)	7.33% (inactive)
CCOc1ccc(OCC)c(NC(=O)CN(C)S(=O)(=O)c2cccc3nsnc23)c1	-22.2% (inactive)
COc1cccc(N(CC(=O)NC2CCCC2)C(=O)Cn2nnc(-c3ccc(C)cc3)n2)c1	-32.1% (inactive)
CCN(C(=O)CSc1ncn[nH]1)c1cccc2ccccc12	2.39% (inactive)
CC(C)n1c(C(O)c2ccccc2)nc2ccccc21 (centres undefined)	-7.12% (inactive)
COc1ccc(C(=O)Cn2nnc(-c3ccc(N4CCOCC4)cc3)n2)cc1OC	8.22% (inactive)
